From PubChem BioAssay
A selection: hits, their analogues and other compounds. The true share with any hit is near 1.5%.
IDE act – boosts human insulin-degrading enzyme activity in HEK cells; P14735; FAbeta-B cleavage, fluorescence polarization; 0% vehicle, 100% cell-free pure enzyme wells; activation, % at 5.96 µM; actives 0.073% (n = 340,000); AID 493087;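 active means activation above the mean of all tested compounds plus 3 SD, set per screening campaign, cut at about 17% in these data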
MCL1-BIM inh – MCL1-BIM-BH3 interaction inhibition (human); Q07820; GST-MCL1 / FITC-Bim-BH3 fluorescence polarization; inhibition, % at 10.9 µM; actives 0.68% (n = 320,000); AID 2057;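 active means inhibition above the mean inhibition of all tested compounds plus 3 SD, set per campaign, cut at about 40% in these data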;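 further: 0% = DMSO wells and 100% = unlabeled Bim-BH3 peptide control; higher means more loss of mP so more displacement of Bim peptide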
GLD-1 RNA inh – GLD-1-TGE RNA interaction inhibition (C. elegans). Q17339. purified GLD-1 + fluorescein TGE RNA, fluorescence polarization. inhibition, % at 5.96 µM. actives 0.44% (n = 320,000). AID 2280;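 active means percent inhibition above a per-plate cutoff, the plate mean of test compounds plus 3 SD, cut at about 30% in these data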;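 further: 0% = DMSO wells with GLD-1 and probe and 100% = wells lacking GLD-1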
Target sequence (Q17339 whole entry, looked up): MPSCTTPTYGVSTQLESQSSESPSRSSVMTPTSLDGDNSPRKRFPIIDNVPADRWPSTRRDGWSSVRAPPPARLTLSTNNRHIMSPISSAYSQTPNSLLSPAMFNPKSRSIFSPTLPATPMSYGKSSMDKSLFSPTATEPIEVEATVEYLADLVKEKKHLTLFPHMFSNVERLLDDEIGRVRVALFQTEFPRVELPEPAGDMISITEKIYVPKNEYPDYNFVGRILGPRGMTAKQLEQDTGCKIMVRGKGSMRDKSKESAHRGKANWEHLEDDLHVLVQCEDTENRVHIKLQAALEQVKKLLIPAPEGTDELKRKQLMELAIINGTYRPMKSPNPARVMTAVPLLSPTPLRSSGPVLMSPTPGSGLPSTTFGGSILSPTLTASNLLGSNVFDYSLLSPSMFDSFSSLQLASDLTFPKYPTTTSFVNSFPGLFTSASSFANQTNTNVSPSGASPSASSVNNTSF
Bcl-xL primary – blocks human Bcl-xL binding to Bim BH3 peptide | Q07817 | GST-Bcl-xL / FITC-Bim BH3 peptide fluorescence polarization | inhibition, % at 10.9 µM | actives 0.7% (n = 320,000);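 active means inhibition above the mean of all tested compounds plus 3 SD, cutoff set per campaign, cut at about 30% in these data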;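 further: 0% = DMSO wells and 100% = unlabeled Bim-BH3 peptide competitor; inhibitors lower millipolarization by displacing the labeled peptide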
IDE inh – inhibitors of human insulin-degrading enzyme in cells; P14735; actives 0.41% (n = 320,000); inhibition, % at 5.59 µM; HEK cells, FAbetaB cleavage, fluorescence polarization; AID 434962;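 active means percent inhibition above the average of all tested compounds plus 3 SD, set per screening campaign, cut at about 16% in these data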;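 further: IDE supplied by intact live HEK cells; FP after avidin binding of uncleaved biotin substrate so inhibition keeps polarization high; 0% = DMSO wells and 100% = 60 µM reference IDE inhibitor Ii1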
MEX-5 binding – C. elegans MEX-5 TCR-2 RNA binding activity | MEX-5/FITC-TCR2 RNA binding, fluorescence polarization; stronger effect = lower value | activity score (negative = inhibition of binding), % at 10 µM | actives 0.38% (n = 300,000) | AID 1832;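 active means inhibition past about -25% in most replicates, and total fluorescence under double the plate's negative control median, limit read from the data; inconclusive means replicates evenly split on the limit, or fluorescence at least double controls; inactive means too little inhibition in most replicates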;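 further: 0% = DMSO and -100% = 5 µM competing unlabeled TCR2 RNA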
Bcl-xL conf – Bcl-xL (human) inhibition, MCL1 counter-screen confirmation | actives 54% (n = 1,700) | inhibition, % at 10.9 µM | GST-Bcl-xL / FITC-Bim BH3 peptide FP binding | AID 2166 | shares compounds with MCL1-BIM inh;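 active means inhibition above a cutoff equal to the mean inhibition of all tested compounds plus 3 SD, cut at about 30% in these data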;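 further: 0% = DMSO wells and 100% = unlabeled Bim BH3 control peptide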
MCL1 inh confirm – confirmation of human MCL1 and BIM-BH3 interaction inhibitors. shares compounds with MCL1-BIM inh. GST-MCL1 / FITC-Bim-BH3 fluorescence polarization. inhibition, % at 10.9 µM. actives 61% (n = 1,700). AID 2168;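 active means inhibition above the average of all tested compounds plus 3 SD, cut at about 40% in these data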;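 further: 0% = DMSO wells and 100% = unlabeled Bim-BH3 control peptide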
* = called active by the depositor; ? = inconclusive; . = not tested or not shown; + = active, no number.

SMILES	IDE act	MCL1-BIM inh	GLD-1 RNA inh	Bcl-xL primary	IDE inh	MEX-5 binding	Bcl-xL conf	MCL1 inh confirm
CCOC(=O)Cc1sc(N)nc1C	2	2	5	5	4	-2	.	.
CCC(=O)Oc1ccc2c(c1)O/C(=C\c1ccco1)C2=O	.	118*	89*	112*	3	-19	47*	76*
O=C(C1=C(O)C(=O)N(c2nccs2)C1c1ccccc1)c1cc2ccccc2o1 (stereo not given)	8	+	174*	185*	-9	2	177*	+
O=C(CN1C(=O)c2ccccc2C1=O)NCC(=O)Nc1ccccc1	6	.	.	.	.	.	.	.
COC(=O)c1cc2c(C)c(C)c3ccccn3c-2c1C(=O)OC	3	115*	86*	112*	3	?	71*	81*
CCOc1ccc2noc3c2c1C(=O)c1ccccc1-3	44*	174*	171*	152*	-11	?	146*	171*
N#Cc1c(=O)c2nc(NCc3ccccc3)ncc2n2ccccc12	4	53*	20	44*	2	-4	32*	43*
Cc1nn(C)c(Cl)c1CN1CCC(CO)(CCOc2ccccc2)CC1	3	8	-5	5	-2	-2	.	.
CCOc1ccc(CCNC(=O)COC(=O)Cn2nc(C)c([N+](=O)[O-])c2C)cc1OCC	-2	4	-4	7	3	0	.	.
N#CC1=C(N)NC(=S)C(C(N)=O)C1c1ccc(Cl)cc1Cl (stereo not given)	-26	3	0	5	5	-2	.	.
CC(c1c(O)c2ccccc2[nH]c1=O)C1(C)CCC(O)C(C)(C)O1 (stereo not given)	3	11	0	4	9	3	.	.
CC[C@]12c3[nH]c4cc(-c5ccco5)ccc4c3CCN1C(=O)[C@@H](CC(=O)NCc1ccc(OC)c(OC)c1)C[C@@H]2C(=O)N1CCN(C(=O)c2ccco2)CC1	0	.	.	.	.	.	.	.
N#Cc1c(N)sc(=S)c2c1CCCC2	-2	160*	102*	142*	2	-2	62*	92*
Cc1cc(C)n2nc(C(F)(F)F)c(-c3ccccc3)c2n1	-3	9	4	5	5	1	.	.
O=C(c1cccc(-n2cccc2)c1)N1CCN(S(=O)(=O)c2ccccc2)CC1	6	51*	2	12	1	0	32*	88*
O=C(NCCC(=O)N1CCCCCCC1)c1ccc(Cl)cc1	6	-3	2	-6	0	-1	.	.
O=C(C[C@@H]1C/C=C/CC[C@H](Cc2ccc(F)cc2)C(=O)OC[C@@H](Cc2ccccc2)NC1=O)N[C@H](CO)Cc1ccccc1	2	.	3	.	2	.	.	.
CCCn1c(N)c(N(CCOC)C(=O)c2c(CC)noc2C)c(=O)[nH]c1=O	-3	.	.	.	.	.	.	.
O=C(Nc1ncn[nH]1)c1ccc(Cl)c(Cl)c1	5	.	.	.	.	.	.	.
Nc1cc(Nc2ccc(Br)cc2)nc(N)n1	-2	50*	18	53*	-2	-6	44*	46*
COC(=O)CCCCC1SCC(NC(=O)OC)C1NC(=O)OC (stereo not given)	4	49*	-3	6	2	1	5	2
COC(=O)c1ccccc1NC(=O)N1CSC[C@H]1C(=O)OC	-1	11	6	6	4	-1	.	.
Oc1ccc(/C=N/N2CCCCC2)c(O)c1O	-2	54*	26	38*	6	-29*	12	6
COc1ccc(/C=N/NC(=O)c2ccc(-c3ccccc3)cc2)cc1O	-10	-5	0	0	10	2	.	.
Cc1nn(-c2ccccc2)c(Cl)c1/C=N/Nc1ccc(S(=O)(=O)Nc2ccccc2C(=O)O)cc1[N+](=O)[O-]	7	54*	8	23	-1	0	20	27
SMILES	IDE act	MCL1-BIM inh	GLD-1 RNA inh	Bcl-xL primary	IDE inh	MEX-5 binding	Bcl-xL conf	MCL1 inh confirm
COC(=O)C1=C(C)NC(=O)/C1=C\N(C)C	4	105*	68*	91*	8	-7	8	8
CCN1c2ccccc2N(C)C1(C)c1ccccc1 (stereo not given)	-2	94*	66*	88*	6	.	61*	98*
COc1cc(NC(=S)N2CCN(CCO)CC2)cc(OC)c1	4	82*	4	73*	1	1	18	30
Cc1ccc(CN2C(=O)N/C(=C\c3ccc(N4CCOCC4)cc3)C2=O)cc1	8	4	-9	3	2	0	.	.
Cc1ccc(S(=O)(=O)N2CCN(C(=O)c3cccc(-n4cccc4)c3)CC2)cc1	-6	16	-5	8	6	3	.	.
COc1ccc(/C=C(\C#N)c2nc3ccccc3[nH]2)cc1O	-5	.	.	.	.	-3	.	.
CC1CCN(Cc2c(O)ccc3c2O/C(=C\c2ccco2)C3=O)CC1	-4	149*	68*	123*	8	?	119*	140*
O=C(NC1CCCCC1)C(c1cccs1)N(C(=O)c1ccccn1)c1ccccc1 (stereo not given)	6	2	1	3	1	2	.	.
CCc1ccc(C(=O)NNC(=O)c2ccc(=O)n(C)n2)cc1	1	-2	-3	5	3	-30*	.	.
CCCCc1ccc(NC(=O)Nc2cc(C)nn2C)cc1	3	68*	-6	5	-2	1	-1	5
O=c1oc(-c2ccc(Br)o2)nc2ccccc12	-2	98*	8	5	2	-1	-2	13
CCCOc1ccc(NC(=O)CC2C(=O)N(Cc3ccccc3)C(=S)N2Cc2cccs2)cc1 (stereo not given)	7	2	2	0	0	.	.	.
CCOc1ccc(S(=O)(=O)Nc2nc3ccccc3nc2-n2ccc(=NC(=O)c3cccs3)cc2)cc1	7	2	2	-3	-3	-4	.	.
COc1ccc(CNC(=O)CN(c2ccccc2)S(=O)(=O)N(C)C)cc1	-5	-1	6	3	1	-2	.	.
C=CCn1c(O)c(N=NC(=O)c2ccccc2NS(=O)(=O)c2cccs2)c2ccccc21	3	49*	4	3	2	0	79*	120*
CC(C)CCOCC1CC2(CC(C)(c3csc(N)n3)OC2=O)C(=O)O1 (stereo not given)	-3	168*	2	-7	4	2	3	-4
